Sampled rows, rich in hits. Any-hit rate of the full collection: about 12%.
Sfp PPTase inh: qHTS Assay for Inhibitors of Bacillus subtilis Sfp phosphopantetheinyl transferase (PPTase). Potency, µM, without a hit: largest response in the series, negative = inhibition, most hits filed as inhibitors. Biochemical Sfp PPTase activity, qHTS. AID 1490, 2009. 3.5% of 310,000 active;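 further: the enzyme is Sfp with the accession as filed and its product quenches rhodamine fluorescence; 0% = enzyme reaction without inhibitor and -100% = no enzyme wells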
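Sfp 15 nM + cpd, 15 min RT; start w/ rhodamine-CoA 5 uM, BHQ-2-YbbR 12.5 uM (final); 50 mM Hepes pH 7.6, 10 mM MgCl2, 0.01% NP-40, 0.01% BSA; read 525/598 nm at 0 and 30 min.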
BAZ2B block: qHTS Assay for Inhibitors of BAZ2B | Bromodomain adjacent to zinc finger domain protein 2B (Homo sapiens), Q9UIF8 | AlphaScreen BAZ2B-H3K14Ac peptide displacement | Potency, µM (doses to about 114 µM), for the others: at the top dose activity change, negative = inhibition, most hits filed as inhibitors | 4.4% of 360,000 active | AID 504333, 2011; further: on the % scale 0 is the no-effect control and ±100 the full control effect; nearly all actives have a fitted effect of over 60% in size
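BAZ2B 50 nM plus b-H3(5-23)K14Ac 50 nM, PBS pH 7.4/0.01% Tween-20, 30 min RT; compound added (max 110 uM), 30 min RT; streptavidin donor/Ni-chelate acceptor beads 10 ug/mL final, 20 min dark; AlphaScreen read.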
TDP1 inh: qHTS Assay for Inhibitors of Tyrosyl-DNA Phosphodiesterase (TDP1). Tyrosyl-DNA phosphodiesterase 1 (Homo sapiens), Q9NUW8. recombinant TDP1, AlphaScreen DNA substrate cleavage. Potency, µM (doses to about 130 µM), for the others: at the highest dose activity change, negative = inhibition, hits mostly inhibitors. 0.28% of 350,000 active. AID 485290, 2010; further: on the % scale 0 is the no-effect control and ±100 the full control effect; nearly all actives have a fitted effect of over 40% in size
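Tdp1 1 nM final; 15 min RT w/ cpd; substrate 15 nM, 5 min; beads 10 ug/ml, 10 min; AlphaScreen read. Neg ctrl: no enzyme.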
G9a inh: qHTS Assay for Inhibitors of Histone Lysine Methyltransferase G9a; Potency, µM (top dose mostly 102 µM), for inactives: at the highest dose activity, negative = inhibition, hits mostly inhibitors; 8.8% of 350,000 active; Histone-lysine N-methyltransferase EHMT2 (Homo sapiens), Q96KQ7; G9a H3K9 monomethylation, AlphaScreen, 2 h; further: on the % scale 0 is the no-effect control and ±100 the full control effect; nearly all actives have a fitted effect of over 75% in size
Target sequence (Q96KQ7 913-1193 limits assumed): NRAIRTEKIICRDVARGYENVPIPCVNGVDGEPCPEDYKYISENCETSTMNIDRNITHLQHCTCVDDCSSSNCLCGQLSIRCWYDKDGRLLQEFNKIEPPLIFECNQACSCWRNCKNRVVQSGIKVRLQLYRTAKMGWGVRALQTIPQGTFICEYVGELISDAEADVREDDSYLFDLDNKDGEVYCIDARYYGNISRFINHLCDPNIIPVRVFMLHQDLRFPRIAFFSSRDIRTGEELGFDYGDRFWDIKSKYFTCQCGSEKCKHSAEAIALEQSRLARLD
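G9a (20 nM) was preincubated 15 min with compound, then reacted 2 h at room temperature with 500 nM biotin-H3K9 peptide and 20 µM SAM. Monomethyl-H3K9 detected by AlphaScreen using anti-H3K9me1 antibody.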
HP1b chromo inh: HTS for Inhibitors of HP1-beta Chromodomain Interactions with Methylated Histone Tails | AlphaScreen HP1-beta / biotin-H3K9me3 peptide binding | Potency, µM (series often up to 114 µM), without a hit: at the top dose activity change, negative = inhibition, usual class: inhibitors | 0.56% of 390,000 active; further: nearly all actives have a fitted effect of over 70% in size
Target sequence (P83916 whole entry, looked up): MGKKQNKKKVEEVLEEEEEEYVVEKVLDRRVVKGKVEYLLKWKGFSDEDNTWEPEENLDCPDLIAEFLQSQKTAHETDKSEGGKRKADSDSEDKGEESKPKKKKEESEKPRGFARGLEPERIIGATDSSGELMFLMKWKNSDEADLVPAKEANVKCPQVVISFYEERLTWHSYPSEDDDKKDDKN
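HP1-beta protein (50 nM final) preincubated 30 min at room temperature with biotinylated H3(1-18)K9me3 peptide (50 nM) in PBS pH 7.4, 0.01% Tween-20, then compound added for 30 min. AlphaScreen streptavidin donor/nickel chelate acceptor beads (10 ug/mL final), 30 min dark, luminescence read.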
JMJD2A Tudor inh: qHTS Assay for Inhibitors of JMJD2A-Tudor Domain | Lysine-specific demethylase 4A (Homo sapiens), O75164 | AlphaScreen JMJD2A-Tudor / H3K4me3 peptide binding | Potency, µM (highest dose often 114 µM), inactives show at the top dose activity change, negative = inhibition, actives largely listed as inhibitors | 4.4% of 390,000 active | AID 504339, 2011; further: on the % scale 0 is the no-effect control and ±100 the full control effect; nearly all actives have a fitted effect of over 50% in size
The depositor's hits bear a star; ? = inconclusive; . = no result given; [ ] = remark or other dose. The call rests on the fitted dose curve; in most records, active means well fitted curve in the direction sought with a large enough effect; inconclusive means small, poorly fitted or top-dose-only effect, or another doubt; inactive means no such curve, though single readings can be large; an effect the other way counts as inactive or inconclusive. Potency means the concentration at half of the fitted maximal effect.

SMILES | Sfp PPTase inh | BAZ2B block | TDP1 inh | G9a inh | HP1b chromo inh | JMJD2A Tudor inh
CCn1c2ccccc2c2cc(CN3CCN(S(=O)(=O)Cc4ccccc4)CC3)ccc21 | 5% | 79µM* | -3% | 7.1µM* | ? | 1µM*
COc1ccc(C(=O)Nn2c(CCC(=O)O)ccc2-c2ccc(C)cc2)cc1OC | 3% | -25% | 5% | -30% | -19% | 50µM*
CCOc1ccc(Nc2ncnc3c2cnn3Cc2ccccc2)cc1 | ? | ? | 5% | -38%[59 µM] | 9% | -17%
COc1cccc(NC(=O)CSc2nnc(-c3cccc(OC(C)C)c3)n2N)c1 | 2% | 4% | 7% | 25µM* | 42% | 56µM*
N#Cc1ccc(C=NN2CCCCCC2)cc1 | . | . | . | . | ? | 35µM*
COc1ccc(C(=O)/C=C2/C(=O)Nc3ccccc32)cc1OC | 0% | -8% | . | -50% | 20% | -15%
CCOc1ccc(OCc2ccc(C(=O)O)o2)cc1 | 9% | ? | . | ? | 8% | -34%
COc1ccc(NS(=O)(=O)c2ccc(NN=Cc3ccc(C(=O)O)cc3)c([N+](=O)[O-])c2)cc1 | . | . | 45µM* | . | . | .
CC1(C)N(O)CC(c2cccs2)=[N+]1[O-] | 7% | 50µM* | 2% | -36%[12.7 µM] | -23% | 28µM*
COc1ccc(OC)c(NC(=O)COC(=O)CCC2CCCC2)c1 | . | -1% | -2%[56.1 µM] | -4%[2.33 µM] | 72% | 9%
Cc1ccc(O)c(/C=N/NC(=O)CN2CCCC2)c1 | 8% | 50µM* | 4% | 27% | 55% | 71µM*
CC(C)(C)c1cccc(C2(O)C(=O)c3ccccc3C2=O)c1O | 6% | -8% | 0% | 9% | 26% | -21%
CCOC(=O)c1c(C)[nH]c(C)c1S(=O)(=O)N1CCCC(C(=O)Nc2ccc(OC)c(OC)c2)C1 (stereo not given) | . | 1% | -1% | -21%[59 µM] | 15% | -18%
O=C(CSc1nnc(C2CC2)n1C1CC1)c1ccc(F)cc1 | . | 12% | 1% | 19%[59 µM] | 33% | 3%
O=C(CSc1nnc(-c2ccc(C(F)(F)F)cn2)o1)Nc1cccc(Cl)c1 | 1% | 50µM* | . | 29% | 21% | -10%
CCCCC(=O)NC1=C(C(=O)OC)SCC1 | -1% | ? | 8% | 4.5µM* | -4% | ?
NSc1nc(N)c2nc(-c3ccccc3)c(-c3ccccc3)nc2n1 | -17% | -24% | 5% | 6.3µM* | 2% | -31%
O=C(c1ccc2c(=O)n(Cc3ccccc3)c(=S)[nH]c2c1)N1CCOCC1 | -6% | -2% | 10% | ? | 35% | -4%
CCc1ccc(C2=NN(CCC(=O)NCCc3ccccc3)C(=O)CC2)cc1 | . | -1% | 4% | 5%[59 µM] | 25% | 0%
Cn1cc(-c2cc(C(=O)O)on2)cn1 | 16% | -22% | -1% | ? | 7%[57 µM] | -5%
Cc1ccc(OCC(=O)NNC(=O)CSC(=S)N2CCCC2)cc1 | . | -4% | . | 45µM* | 30% | -16%
CCOC(=O)C(C)c1c(C)[nH]c(=S)[nH]c1=O (stereo not given) | -4% | 4% | 3% | 23%[12.7 µM] | 30% | -15%
CCOC(=O)c1ccccc1NC(=O)CSC(C)C(=O)Nc1cc(C)on1 (stereo not given) | . | -4% | 4% | -5%[0.501 µM] | 20% | -6%
CCN=c1scc(-c2ccc(F)cc2)n1/N=C/c1ccccn1 | ? | . | 3% | 16µM* | ? | ?
CCSC1=C(C#N)C(c2cccc(O)c2)CC(=O)N1 (stereo not given) | -6% | -4% | 0% | -18% | 15% | -24%
SMILES | Sfp PPTase inh | BAZ2B block | TDP1 inh | G9a inh | HP1b chromo inh | JMJD2A Tudor inh
COc1cc(-c2ccc(NC(C)=O)c(OC)c2)ccc1NC(C)=O | 12% | -10% | . | 33% | 55% | 3%
COc1ccc2c(c1OC)C(=O)OC2Nc1nc(-c2ccc(-c3ccccc3)cc2)cs1 (stereo not given) | ? | ? | 2% | 40µM* | ? | ?
N#Cc1c(-c2ccc(Cl)cc2)no[n+]1[O-] | . | . | . | . | . | -26%
Cc1cccc(OCC(=O)Nc2cccc(C(=O)OCc3cc(=O)n4nc(C(C)C)sc4n3)c2)c1 | . | 3% | 6% | 14%[59 µM] | 6% | -16%
O=C1c2ccccc2NC(c2cccc([N+](=O)[O-])c2)N1O (stereo not given) | -4% | ? | . | 38%[0.501 µM] | 29% | -13%
CCc1cnc2c(c1SCC(=O)c1ccc(Cl)cc1)c(=O)n(C)c(=O)n2C | . | 0% | -3% | ? | 31% | -11%
Cc1nc2ccccc2c(=O)n1NC(=O)C1CCC(C(C)(C)C)CC1 (stereo not given) | 19% | . | 2% | -29% | 23% | -8%
O=C(Cn1nc(-c2ccc(Cl)cc2)ccc1=O)NCC1CCCO1 (stereo not given) | 20% | 12% | 9% | 4% | 6% | -16%
Nc1ccc2nc(SCC(=O)c3ccccc3)sc2c1 | 0% | ? | 9% | 45µM* | 10% | -27%
Cc1cc(N)ccc1N1CCCC1 | 14µM* | 45µM* | 4% | ? | 50µM* | 20µM*
Cc1ccc(-c2nnc(Nc3ccc(Br)cc3)c3ccccc23)cc1S(=O)(=O)NCc1nc2ccccc2[nH]1 | . | -3% | . | 5%[59 µM] | 20% | -16%
CC1=Nn2c(nnc2-c2ccccc2Cl)SC1 | -15% | 1% | 8% | 22µM* | 50% | -27%
COC(=O)C(C)n1cnc2c(nnn2-c2ccccc2)c1=O (stereo not given) | 8% | -5% | . | 89µM* | 32% | -3%
O=C(CSc1ccc(F)cc1)Nc1nnc(-c2ccco2)o1 | . | 35µM* | 7% | 1%[0.501 µM] | 38% | ?
Cn1cccc1-c1cc(C(=O)O)[nH]n1 | 45µM* | ? | 0% | 50µM* | 33% | -7%
O=C(O)CCN1C(=O)C(=C2CCCCCC2)SC1=S | 50µM* | 10% | -1% | 45µM* | 35% | -13%
CCOC(c1cc(OC)cc([N+](=O)[O-])c1OC)C(C)C(OC)[C@@H](C)/C=C/CC(=O)OC (stereo not given in full) | 3% | . | 1%[21 µM] | . | . | .
